{"source": "PubChem BioAssay (Tox21)", "note": "Inconclusive results are not listed. Unmarked numbers belong to inactive results. Unless noted, the call rests on the fitted dose curve; in most records, active means well fitted cell-killing curve with a large enough effect in the repeat runs; inconclusive means weak or mixed curves; inactive means flat fitted curve, though single readings scatter. On the % scale 0 is the no-effect control and ±100 the full control effect.", "data": [{"assay": "qHTS assay to identify small molecule agonists of the progesterone receptor (PR) signaling pathway - cell viability counter screen (AID 1346799; calls by dose curve; further: nearly all actives have a fitted effect of over 45% in size)", "conditions": "PR-UAS-bla HEK293T viability, CellTiter-Glo luminescence, 16 h; series mostly up to 92.4 µM; activity change, negative = cytotoxicity: at the top concentration", "method_in_brief": "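Counter screen in the PR-UAS-bla HEK293T wells (2% charcoal-stripped FBS, 16 h compound exposure at 37 C) after the bla read. CellTiter-Glo added, 30 min at room temperature, luminescence read as cell viability.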", "values": [{"smiles": "COc1ncc(F)c2nc(S(=O)(=O)Nc3c(F)cccc3F)nn12", "activity change, negative = cytotoxicity": "-4.07% [at 42.5 µM]"}, {"smiles": "CCCCOP(=O)(O)OCCCC", "activity change, negative = cytotoxicity": "0.414%"}, {"smiles": "CN(N=O)C(N)=O", "activity change, negative = cytotoxicity": "0.515%"}, {"smiles": "OCCSCSCCO", "activity change, negative = cytotoxicity": "-5.2%"}, {"smiles": "ClCC(Cl)Cl", "activity change, negative = cytotoxicity": "3.02%"}, {"smiles": "O=C(O)c1cccc(Cl)c1", "activity change, negative = cytotoxicity": "-8.43%"}, {"smiles": "CS(=O)(=O)c1cc(C(F)(F)F)ccc1C(=O)c1cnoc1C1CC1", "activity change, negative = cytotoxicity": "-6.96%"}, {"smiles": "COC(=O)c1ccccc1S(=O)(=O)NC(=O)Nc1nc(C)cc(C)n1", "activity change, negative = cytotoxicity": "8.63%"}, {"smiles": "CCSC(=O)N(CC)C1CCCCC1", "activity change, negative = cytotoxicity": "1.41%"}, {"smiles": "CC(=O)CC(c1ccc(Cl)cc1)c1c(O)c2ccccc2oc1=O", "note": "(centres undefined)", "activity change, negative = cytotoxicity": "-1.97%"}, {"smiles": "CCOP(=O)(OCC)OP(=O)(OCC)OCC", "activity change, negative = cytotoxicity": "-5.11%"}, {"smiles": "N#CCCC#N", "activity change, negative = cytotoxicity": "-2.59%"}, {"smiles": "COC(=O)c1ccccc1S(=O)(=O)NC(=O)N(C)c1nc(C)nc(OC)n1", "activity change, negative = cytotoxicity": "27.1%"}, {"smiles": "Cc1ncc(CNC(=O)N(CCCl)N=O)c(N)n1", "activity change, negative = cytotoxicity": "-1% [at 42.5 µM]"}, {"smiles": "O=P(O)(Oc1ccccc1)Oc1ccccc1", "activity change, negative = cytotoxicity": "-0.704%"}, {"smiles": "BrCCCCCCBr", "activity change, negative = cytotoxicity": "-6.68%"}, {"smiles": "C[N+](C)=CCl", "activity change, negative = cytotoxicity": "-5.11%"}, {"smiles": "O=C(Oc1ccc(Br)cc1)N1CCN2CCC1CC2", "activity change, negative = cytotoxicity": "5.62%"}, {"smiles": "COc1cc(OC)nc(NC(=O)NS(=O)(=O)c2ncccc2C(=O)N(C)C)n1", "activity change, negative = cytotoxicity": "-0.0071%"}, {"smiles": "Cc1cc(C)c(C(=O)P(=O)(C(=O)c2c(C)cc(C)cc2C)c2ccccc2)c(C)c1", "activity change, negative = cytotoxicity": "-12.6%"}, {"smiles": "ClC(Cl)Br", "activity change, negative = cytotoxicity": "-0.0024%"}, {"smiles": "Cc1coc2c1CCC(C)C2", "note": "(centres undefined)", "activity change, negative = cytotoxicity": "-5.52%"}, {"smiles": "C[C@]12CC[C@H]3[C@@H](CC=C4C[C@@H](O)CC[C@@]43C)[C@@H]1CC[C@@H]2O", "activity change, negative = cytotoxicity": "-0.133% [at 42.5 µM]"}, {"smiles": "O=NN1CCCCC1", "activity change, negative = cytotoxicity": "4.02%"}, {"smiles": "C=CC1CC=CCC1", "note": "(centres undefined)", "activity change, negative = cytotoxicity": "7.11%"}, {"smiles": "CC(C)NCC(O)c1ccc(N)c(C#N)c1", "note": "(centres undefined)", "activity change, negative = cytotoxicity": "0.949% [at 42.5 µM]"}, {"smiles": "CNC(=O)Oc1cccc(C(C)C)c1", "activity change, negative = cytotoxicity": "1.03%"}, {"smiles": "CC1=NNC(=O)N(/N=C/c2cccnc2)C1", "activity change, negative = cytotoxicity": "6.86%"}, {"smiles": "CCC(=O)c1ccccc1", "activity change, negative = cytotoxicity": "-0.119%"}]}, {"assay": "qHTS assay to identify small molecule antagonists of the TGF-beta/Smad signaling pathway - cell viability counter screen (AID 1346824); further: nearly all actives have a fitted effect of over 50% in size", "conditions": "SBE-bla HEK293T viability, CellTiter-Glo luminescence; series mostly up to 76.8 µM; viability change, negative = cytotoxic: at the top concentration", "method_in_brief": "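SBE-bla HEK 293T cells were plated overnight at 37 C, then given compounds in DMSO plus TGF-beta1 (added as 0.25 ng/mL solution) for 5 hr. After the bla read, CellTiter-Glo was added to the same wells and luminescence read after 30 min at room temperature.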", "values": [{"smiles": "COc1ncc(F)c2nc(S(=O)(=O)Nc3c(F)cccc3F)nn12", "viability change, negative = cytotoxic": "-2.43% [at 35.3 µM]"}, {"smiles": "CC(C1CC1)C(O)(Cn1cncn1)c1ccc(Cl)cc1", "note": "(centres undefined)", "viability change, negative = cytotoxic": "-12.1%"}, {"smiles": "CCCCOP(=O)(O)OCCCC", "viability change, negative = cytotoxic": "-1.35%"}, {"smiles": "CN(N=O)C(N)=O", "viability change, negative = cytotoxic": "-0.316%"}, {"smiles": "OCCSCSCCO", "viability change, negative = cytotoxic": "-6.55%"}, {"smiles": "ClCC(Cl)Cl", "viability change, negative = cytotoxic": "2.86%"}, {"smiles": "O=C(O)c1cccc(Cl)c1", "viability change, negative = cytotoxic": "2.11%"}, {"smiles": "CS(=O)(=O)c1cc(C(F)(F)F)ccc1C(=O)c1cnoc1C1CC1", "viability change, negative = cytotoxic": "1.3%"}, {"smiles": "CC1CN1P(=O)(N1CC1C)N1CC1C", "note": "(centres undefined)", "viability change, negative = cytotoxic": "3.98%"}, {"smiles": "CCSC(=O)N(CC)C1CCCCC1", "viability change, negative = cytotoxic": "2.04%"}, {"smiles": "CC(=O)CC(c1ccc(Cl)cc1)c1c(O)c2ccccc2oc1=O", "note": "(centres undefined)", "viability change, negative = cytotoxic": "8.9%"}, {"smiles": "CCOP(=O)(OCC)OP(=O)(OCC)OCC", "viability change, negative = cytotoxic": "3.35%"}, {"smiles": "CNC(=O)Oc1ccccc1C1OCCO1", "viability change, negative = cytotoxic": "14.1%"}, {"smiles": "N#CCCC#N", "viability change, negative = cytotoxic": "0.622%"}, {"smiles": "COC(=O)c1ccccc1S(=O)(=O)NC(=O)N(C)c1nc(C)nc(OC)n1", "viability change, negative = cytotoxic": "7.39%"}, {"smiles": "Cc1ncc(CNC(=O)N(CCCl)N=O)c(N)n1", "viability change, negative = cytotoxic": "5.53% [at 35.3 µM]"}, {"smiles": "Clc1ccccc1N1CCNCC1", "viability change, negative = cytotoxic": "3.71% [at 35.3 µM]"}, {"smiles": "O=P(O)(Oc1ccccc1)Oc1ccccc1", "viability change, negative = cytotoxic": "9.48%"}, {"smiles": "BrCCCCCCBr", "viability change, negative = cytotoxic": "-5.3%"}, {"smiles": "C[N+](C)=CCl", "viability change, negative = cytotoxic": "-4.44%"}, {"smiles": "O=c1oc2ccccc2c(O)c1C1CCCc2ccccc21", "note": "(centres undefined)", "viability change, negative = cytotoxic": "12.3%"}, {"smiles": "O=C(Oc1ccc(Br)cc1)N1CCN2CCC1CC2", "viability change, negative = cytotoxic": "0.203%"}, {"smiles": "COc1cc(OC)nc(NC(=O)NS(=O)(=O)c2ncccc2C(=O)N(C)C)n1", "viability change, negative = cytotoxic": "2.8%"}, {"smiles": "Cc1cc(C)c(C(=O)P(=O)(C(=O)c2c(C)cc(C)cc2C)c2ccccc2)c(C)c1", "viability change, negative = cytotoxic": "0.527%"}, {"smiles": "Cc1coc2c1CCC(C)C2", "note": "(centres undefined)", "viability change, negative = cytotoxic": "-17.6%"}, {"smiles": "C[C@]12CC[C@H]3[C@@H](CC=C4C[C@@H](O)CC[C@@]43C)[C@@H]1CC[C@@H]2O", "viability change, negative = cytotoxic": "4.57% [at 35.3 µM]"}, {"smiles": "O=NN1CCCCC1", "viability change, negative = cytotoxic": "-0.594%"}, {"smiles": "O=[N+]([O-])c1ccc(CBr)cc1", "viability change, negative = cytotoxic": "11.4%"}, {"smiles": "C=CC1CC=CCC1", "note": "(centres undefined)", "viability change, negative = cytotoxic": "0.501%"}, {"smiles": "CC(C)NCC(O)c1ccc(N)c(C#N)c1", "note": "(centres undefined)", "viability change, negative = cytotoxic": "12.6% [at 35.3 µM]"}, {"smiles": "COc1cc(C[C@@H](C)N)c(OC)cc1C", "viability change, negative = cytotoxic": "11.8%"}, {"smiles": "c1ccc(N2CCNCC2)cc1", "viability change, negative = cytotoxic": "9.23% [at 35.3 µM]"}, {"smiles": "CNC(=O)Oc1cccc(C(C)C)c1", "viability change, negative = cytotoxic": "1.38%"}, {"smiles": "CC1=NNC(=O)N(/N=C/c2cccnc2)C1", "viability change, negative = cytotoxic": "8.89%"}, {"smiles": "CCC(=O)c1ccccc1", "viability change, negative = cytotoxic": "1.03%"}]}]}
